Assay in all cases: log2 fold change, soluble protein after heating vs DMSO (PISA); higher = thermal stabilisation; K562 cells, 10 uM, 30 min; active = over 0.2 and 3.5 SD of the protein, either way, in both replicates (recomputed)
Compound in test [1]: C1=CC=C(C=C1)[C@H](COC2=CC3=C(C=C2)NC(=O)N3)NC(=O)C4=CC=CN(C4=O)CC5=CC(=C(C=C5)F)F
In a few lines: (§1)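 Values are thermal stability changes relative to control samples and are taken from duplicates. They are stated as log2 fold changes. Before quantification by TMTpro 16plex LC-MS/MS with equalised channel sums, K562 cells at 2×10^6 cells/mL were treated with 10 μM compound for 30 min, heated in aliquots for 3 min across 48°C-58°C, pooled, extracted in PBS with 0.5% NP-40 at 4°C, and centrifuged at 21,000xg for 90 min to give the soluble supernatant.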

Compound in test [2]: CC1=C(SC2=C1C(=N[C@H](C3=NN=C(N32)C)CC(=O)N)C4=CC=C(C=C4)Cl)C
The essentials: as §1

Compound in test [3]: CC1=C2C(=CC=C1)N=C(N(C2=O)C3=CC=CC=C3C)CN4C=NC5=C(N=CN=C54)N
The essentials: as §1

Compound in test [4]: Cc1sc2c(c1C)C(c1ccc(Cl)cc1)=N[C@@H](CC(=O)OC(C)(C)C)c1nnc(C)n1-2
The essentials: as §1

Compound in test [5]: c1ccc([C@@H]2C[C@H]2NC2CCNCC2)cc1
In a few lines: as §1

Our source for the log2 fold change values is the supplement of paper PMC10849652.

Of roughly 7,900 targets only a part is listed; those with a hit were picked by preference. About 0.6% of all pairs of compound and target were hits. Unmarked numbers belong to inactive results.

UniProt Q6Y7W6, sequence (Q6Y7W6 whole entry, looked up): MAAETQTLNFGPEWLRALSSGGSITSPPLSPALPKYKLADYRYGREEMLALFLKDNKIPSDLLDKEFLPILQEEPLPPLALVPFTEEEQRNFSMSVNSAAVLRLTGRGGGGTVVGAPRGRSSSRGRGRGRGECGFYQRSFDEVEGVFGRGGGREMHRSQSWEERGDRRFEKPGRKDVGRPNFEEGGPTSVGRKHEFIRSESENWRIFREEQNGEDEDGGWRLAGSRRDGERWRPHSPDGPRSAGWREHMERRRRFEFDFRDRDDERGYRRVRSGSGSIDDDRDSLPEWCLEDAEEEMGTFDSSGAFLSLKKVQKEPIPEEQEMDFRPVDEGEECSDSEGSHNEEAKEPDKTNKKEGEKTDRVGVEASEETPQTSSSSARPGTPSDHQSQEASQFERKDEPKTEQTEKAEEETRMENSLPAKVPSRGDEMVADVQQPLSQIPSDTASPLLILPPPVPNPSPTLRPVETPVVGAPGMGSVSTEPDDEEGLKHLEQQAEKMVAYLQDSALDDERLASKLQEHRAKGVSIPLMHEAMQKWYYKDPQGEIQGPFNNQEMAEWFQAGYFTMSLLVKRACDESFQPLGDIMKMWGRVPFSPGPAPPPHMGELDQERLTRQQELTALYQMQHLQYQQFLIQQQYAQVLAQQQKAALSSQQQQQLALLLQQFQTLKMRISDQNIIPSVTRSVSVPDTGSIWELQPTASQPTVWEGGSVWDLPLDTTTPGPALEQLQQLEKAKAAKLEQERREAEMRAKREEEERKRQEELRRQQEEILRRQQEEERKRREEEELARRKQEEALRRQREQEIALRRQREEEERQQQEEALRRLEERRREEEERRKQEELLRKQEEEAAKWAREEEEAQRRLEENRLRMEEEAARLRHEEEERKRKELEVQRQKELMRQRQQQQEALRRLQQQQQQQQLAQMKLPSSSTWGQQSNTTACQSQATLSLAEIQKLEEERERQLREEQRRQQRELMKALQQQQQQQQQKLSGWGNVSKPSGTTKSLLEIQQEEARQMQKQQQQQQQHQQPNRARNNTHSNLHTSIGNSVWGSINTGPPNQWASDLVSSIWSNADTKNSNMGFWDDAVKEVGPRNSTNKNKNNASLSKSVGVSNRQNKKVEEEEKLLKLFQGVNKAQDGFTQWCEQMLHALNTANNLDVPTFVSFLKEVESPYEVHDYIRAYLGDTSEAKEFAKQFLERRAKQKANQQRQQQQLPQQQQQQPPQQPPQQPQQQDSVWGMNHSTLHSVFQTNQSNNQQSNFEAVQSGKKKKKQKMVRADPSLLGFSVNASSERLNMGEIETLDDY
UniProt P0CL80, sequence (P0CL80 whole entry, looked up): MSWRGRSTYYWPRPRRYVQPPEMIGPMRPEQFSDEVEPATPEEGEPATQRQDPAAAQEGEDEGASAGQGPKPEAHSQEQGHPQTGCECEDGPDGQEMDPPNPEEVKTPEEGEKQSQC
UniProt Q9Y248, sequence (Q9Y248 whole entry, looked up): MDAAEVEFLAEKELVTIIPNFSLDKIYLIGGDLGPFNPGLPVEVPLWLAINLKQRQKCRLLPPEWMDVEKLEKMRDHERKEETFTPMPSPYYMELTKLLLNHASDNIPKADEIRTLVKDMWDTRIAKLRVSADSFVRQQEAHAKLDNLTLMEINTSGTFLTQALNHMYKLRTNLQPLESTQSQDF
UniProt O75146, sequence (O75146 whole entry, looked up): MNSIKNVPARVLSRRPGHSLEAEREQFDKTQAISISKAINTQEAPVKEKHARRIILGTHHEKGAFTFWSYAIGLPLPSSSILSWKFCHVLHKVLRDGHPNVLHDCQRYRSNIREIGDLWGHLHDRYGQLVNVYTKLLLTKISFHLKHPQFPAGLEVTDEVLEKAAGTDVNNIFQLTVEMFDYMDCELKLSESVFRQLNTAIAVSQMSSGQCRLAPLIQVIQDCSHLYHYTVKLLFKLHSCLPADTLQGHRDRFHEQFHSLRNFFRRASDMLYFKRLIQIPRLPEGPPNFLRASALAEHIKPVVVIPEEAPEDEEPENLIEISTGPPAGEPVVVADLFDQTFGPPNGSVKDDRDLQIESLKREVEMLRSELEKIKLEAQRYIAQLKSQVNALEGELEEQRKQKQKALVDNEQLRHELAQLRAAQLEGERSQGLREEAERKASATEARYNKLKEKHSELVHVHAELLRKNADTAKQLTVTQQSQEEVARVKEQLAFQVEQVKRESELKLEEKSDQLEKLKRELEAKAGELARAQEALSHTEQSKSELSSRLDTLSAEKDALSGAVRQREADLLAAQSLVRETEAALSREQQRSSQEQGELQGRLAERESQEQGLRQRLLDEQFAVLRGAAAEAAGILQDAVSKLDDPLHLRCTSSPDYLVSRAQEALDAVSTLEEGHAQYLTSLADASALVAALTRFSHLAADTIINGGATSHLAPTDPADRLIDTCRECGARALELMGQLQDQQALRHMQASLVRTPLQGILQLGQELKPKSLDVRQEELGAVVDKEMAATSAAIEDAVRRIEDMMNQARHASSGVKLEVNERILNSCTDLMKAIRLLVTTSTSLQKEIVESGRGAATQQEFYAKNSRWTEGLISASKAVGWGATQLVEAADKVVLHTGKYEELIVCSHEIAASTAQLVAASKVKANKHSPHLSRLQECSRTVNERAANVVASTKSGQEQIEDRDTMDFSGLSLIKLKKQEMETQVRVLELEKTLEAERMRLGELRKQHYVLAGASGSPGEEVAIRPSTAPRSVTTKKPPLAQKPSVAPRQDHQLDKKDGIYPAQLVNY
UniProt P05114, sequence (P05114 whole entry, looked up): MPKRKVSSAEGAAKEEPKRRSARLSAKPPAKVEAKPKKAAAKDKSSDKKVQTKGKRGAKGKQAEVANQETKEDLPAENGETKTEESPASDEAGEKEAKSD
UniProt O76003, sequence (O76003 whole entry, looked up): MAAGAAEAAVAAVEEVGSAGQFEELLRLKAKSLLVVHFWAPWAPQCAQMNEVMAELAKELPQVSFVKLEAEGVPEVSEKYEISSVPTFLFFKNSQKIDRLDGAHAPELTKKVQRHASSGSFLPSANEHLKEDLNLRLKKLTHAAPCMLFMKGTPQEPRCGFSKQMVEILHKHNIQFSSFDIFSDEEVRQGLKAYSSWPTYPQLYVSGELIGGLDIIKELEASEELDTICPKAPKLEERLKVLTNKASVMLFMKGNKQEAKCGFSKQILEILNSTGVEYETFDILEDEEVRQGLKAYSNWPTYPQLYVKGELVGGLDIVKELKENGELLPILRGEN
UniProt P39748, sequence (P39748 whole entry, looked up): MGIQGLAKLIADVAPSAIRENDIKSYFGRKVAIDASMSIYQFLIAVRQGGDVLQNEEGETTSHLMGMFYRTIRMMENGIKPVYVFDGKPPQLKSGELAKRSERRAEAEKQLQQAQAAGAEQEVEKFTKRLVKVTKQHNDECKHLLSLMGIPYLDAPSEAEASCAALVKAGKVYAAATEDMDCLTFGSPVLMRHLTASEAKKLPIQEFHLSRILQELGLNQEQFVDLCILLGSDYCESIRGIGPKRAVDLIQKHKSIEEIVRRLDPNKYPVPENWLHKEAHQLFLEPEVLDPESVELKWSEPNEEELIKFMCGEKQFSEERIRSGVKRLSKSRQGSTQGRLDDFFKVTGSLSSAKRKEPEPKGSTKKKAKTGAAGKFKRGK
UniProt O95363, sequence (O95363 whole entry, looked up): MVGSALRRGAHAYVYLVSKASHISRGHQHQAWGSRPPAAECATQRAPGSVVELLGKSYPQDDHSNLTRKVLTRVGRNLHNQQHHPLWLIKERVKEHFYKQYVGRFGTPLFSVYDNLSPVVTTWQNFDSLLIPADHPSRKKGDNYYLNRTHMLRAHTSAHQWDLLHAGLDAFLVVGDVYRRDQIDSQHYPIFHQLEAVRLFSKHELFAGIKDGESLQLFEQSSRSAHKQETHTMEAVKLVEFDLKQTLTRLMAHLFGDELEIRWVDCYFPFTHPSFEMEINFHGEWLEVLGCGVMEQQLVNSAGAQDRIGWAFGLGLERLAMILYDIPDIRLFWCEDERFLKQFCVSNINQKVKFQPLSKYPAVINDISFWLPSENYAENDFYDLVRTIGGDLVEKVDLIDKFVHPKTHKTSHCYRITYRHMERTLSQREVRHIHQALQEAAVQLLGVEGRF
UniProt Q7Z4Q2, sequence (Q7Z4Q2 whole entry, looked up): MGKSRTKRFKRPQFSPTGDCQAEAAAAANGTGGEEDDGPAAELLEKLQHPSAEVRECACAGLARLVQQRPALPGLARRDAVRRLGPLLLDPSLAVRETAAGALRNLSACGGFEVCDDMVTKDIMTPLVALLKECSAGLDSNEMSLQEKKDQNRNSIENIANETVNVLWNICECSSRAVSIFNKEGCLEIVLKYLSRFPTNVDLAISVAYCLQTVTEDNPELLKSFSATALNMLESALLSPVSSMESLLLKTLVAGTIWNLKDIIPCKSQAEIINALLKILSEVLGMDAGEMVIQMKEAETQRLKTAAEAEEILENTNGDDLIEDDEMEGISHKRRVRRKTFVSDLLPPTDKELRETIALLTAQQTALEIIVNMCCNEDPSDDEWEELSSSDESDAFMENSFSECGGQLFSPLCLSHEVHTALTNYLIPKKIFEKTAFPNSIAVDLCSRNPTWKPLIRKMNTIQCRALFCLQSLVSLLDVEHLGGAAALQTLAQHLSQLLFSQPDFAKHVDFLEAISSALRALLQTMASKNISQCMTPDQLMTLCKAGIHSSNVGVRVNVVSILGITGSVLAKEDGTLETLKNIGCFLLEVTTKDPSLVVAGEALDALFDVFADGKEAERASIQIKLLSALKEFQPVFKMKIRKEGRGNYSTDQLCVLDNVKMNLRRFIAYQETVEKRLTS
UniProt Q9NP66, sequence (Q9NP66 whole entry, looked up): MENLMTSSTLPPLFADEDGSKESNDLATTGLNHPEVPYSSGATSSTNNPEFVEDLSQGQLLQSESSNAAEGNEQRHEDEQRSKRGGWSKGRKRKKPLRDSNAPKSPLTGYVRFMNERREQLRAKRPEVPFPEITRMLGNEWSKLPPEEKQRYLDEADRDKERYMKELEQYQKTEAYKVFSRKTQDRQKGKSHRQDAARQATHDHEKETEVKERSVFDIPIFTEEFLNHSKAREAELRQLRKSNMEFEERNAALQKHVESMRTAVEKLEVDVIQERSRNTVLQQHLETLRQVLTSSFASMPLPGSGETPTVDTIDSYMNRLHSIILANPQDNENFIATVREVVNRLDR

For the target GNAI3 (UniProt P08754), the log2 fold change is -0.005 in test [1]; 0.019 in test [2]; 0.011 in test [3]; -0.154 in test [4]; -0.032 in test [5].

Turning to HIP1R (UniProt O75146), the log2 fold change in test [1] is -0.038; in test [2], 0.061; in test [3], 0.1; in test [4], -0.031; in test [5], -0.02.

On to GAGE12F (UniProt P0CL80), for which the log2 fold change is -0.016 in test [1]; 0.137 in test [2]; 0.109 in test [3]; -0.089 in test [4]; 0.012 in test [5].

GOLGB1 isoform 2 (UniProt Q14789): the log2 fold change in test [1] is 0.045; in test [2] it was -0.024; in test [3], 0.018; in test [4], 0.013; in test [5], 0.045.

For the target HDGFL2 (UniProt Q7Z4V5), the log2 fold change was -0.043 in test [1]; 0.007 in test [2]; -0.03 in test [3]; -0.012 in test [4]; 0.065 in test [5].

On to GEMIN5 (UniProt Q8TEQ6), for which the log2 fold change in test [1] was -0.004; in test [2], -0.019; in test [3], 0.022; in test [4] it was 0.021; in test [5], 0.005.

As for GIGYF2 (UniProt Q6Y7W6), the log2 fold change is -0.006 in test [1]; 0.057 in test [2]; 0.057 in test [3]; 0.012 in test [4]; -0.046 in test [5].

On to GTF2B (UniProt Q00403), for which the log2 fold change in test [1] is -0.036; in test [2] it was 0.007; in test [3], 0.154; in test [4], 0.017; in test [5], -0.002.

Regarding FARS2 (UniProt O95363), the log2 fold change in test [1] is -0.021; in test [2], 0.022; in test [3], 0.006; in test [4] it was 0.069; in test [5] it was -0.018.

As for HSPA8 (UniProt E9PN89), the log2 fold change is 0 in test [1]; 0.094 in test [2]; 0.123 in test [3]; 0.133 in test [4]; 0.104 in test [5].

Turning to FAM91A1 (UniProt Q658Y4), the log2 fold change in test [1] was 0; in test [2], 0.04; in test [3], 0.028; in test [4], 0.013; in test [5], -0.043.

On to GOLPH3 (UniProt Q9H4A6), for which the log2 fold change was -0.035 in test [1]; 0.06 in test [2]; 0.04 in test [3]; -0.077 in test [4]; -0.021 in test [5].

As for GINS2 (UniProt Q9Y248), the log2 fold change in test [1] is -0.011; in test [2], 0.102; in test [3], 0.115; in test [4] it was -0.033; in test [5], -0.026.

As to FEN1 (UniProt P39748), the log2 fold change in test [1] was -0.198; in test [2] it was 0.097; in test [3], 0.157; in test [4], -0.009; in test [5] it was -0.043.

On to HMG20A (UniProt Q9NP66), for which the log2 fold change was 0.07 in test [1]; -0.085 in test [2]; 0.048 in test [3]; 0.048 in test [4]; 0.536 (active) in test [5].

HMGN1 (UniProt P05114): the log2 fold change was 0.042 in test [1]; -0.023 in test [2]; -0.119 in test [3]; 0.027 in test [4]; 0.048 in test [5].

As for HEATR3 (UniProt Q7Z4Q2), the log2 fold change was -0.073 in test [1]; -0.014 in test [2]; 0.026 in test [3]; 0.004 in test [4]; -0.04 in test [5].

In the case of GEMIN6 (UniProt Q8WXD5), the log2 fold change in test [1] was 0.027; in test [2], -0.111; in test [3] it was -0.053; in test [4], -0.113; in test [5], -0.063.

As to HDDC2 (UniProt Q7Z4H3), the log2 fold change is 0.009 in test [1]; 0.057 in test [2]; -0.012 in test [3]; -0.071 in test [4]; -0.038 in test [5].

GGA2 (UniProt Q9UJY4): the log2 fold change in test [1] was -0.023; in test [2], 0.014; in test [3], -0.035; in test [4] it was 0.041; in test [5] it was -0.047.

IDH3A (UniProt P50213): the log2 fold change in test [1] was -0.029; in test [2], 0.018; in test [3], 0.026; in test [4] it was -0.025; in test [5], -0.005.

For the target HIST2H3A (UniProt Q71DI3), the log2 fold change in test [1] was 0.068; in test [2], -0.153; in test [3], -0.266; in test [4], -0.221; in test [5] it was 0.192.

Regarding GLRX3 (UniProt O76003), the log2 fold change in test [1] is 0.04; in test [2], 0.072; in test [3] it was 0.072; in test [4], -0.033; in test [5] it was -0.018.
